# Reference: PubChem BioAssay (NCATS)
# Unmarked numbers belong to inactive results. Results filed as inconclusive are left out. A call without a number means that no potency is given here. Activity calls are given as the source filed them. Unless noted, calls come from the whole dose curve; as a rule, active = well fitted curve in the direction sought with a large enough effect; inconclusive = small, poorly fitted or top-dose-only effect, or another doubt; inactive = no such curve, though single readings can be large; an effect the other way counts as inactive or inconclusive. Residues, ends and D or L forms follow the SMILES beside them. *: point of attachment. Cbz = O=C(OCc1ccccc1)*
# Assays:
# [1] = target: Arylsulfatase A (Homo sapiens) (UniProt P15289); test: qHTS screen for enhancers of Arylsulfatase A (ASA1): LOPAC Validation Assay (AID 720538); conditions: ASA enzyme activity, LOPAC qHTS enhancer assay; series mostly up to 57.5 µM; note: potency is the fitted concentration of half-maximal effect
# Procedure, shortened: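 Cell-based enhancement test: residual ASA activity in SV40-transformed I179S patient fibroblasts is measured by pNCS turnover (0.5mM final, 14h, room temperature) following 48h compound incubation; higher fluorescence indicates activation.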
# [2] = qHTS for compounds that reverse cellular toxicity of Amyloid beta (A-beta) peptide in yeast: LOPAC Validation Assay (AID 720559); conditions: yeast expressing A-beta; series mostly up to 46.1 µM
# Procedure, shortened: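 Here, A-beta-toxic yeast grow with test compounds at 30 C for 48 hr before optical density at 600 nm is recorded; data are normalized against DMSO and the FeCl3-clioquinol control.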
# [3] = qHTS for Activators of Parkin Expression: LOPAC Validation Assay (FLuc Reporter) (AID 720573; note: potency is the fitted concentration of half-maximal effect); conditions: Cell line, PRKN promoter firefly luciferase reporter; series mostly up to 46.1 µM
# Procedure, shortened: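 Readout is FLuc luminescence from neuronal reporter cells (Parkin promoter, FLuc plus NLuc) after 24 h compound exposure in dose response. Values normalized to neutral DMSO and positive-control compounds.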
# [4] = qHTS for Activators of Parkin Expression: LOPAC Validation Assay (NLuc Reporter) (AID 720572); conditions: Parkin promoter NanoLuc reporter cells, luminescence; series mostly up to 46.1 µM
# Procedure, shortened: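 NLuc signal, read 10 min after reagent and following a prior FLuc read, is normalized to DMSO (0) and positive controls (100%). Cells: neuronal Parkin-promoter coincidence reporter line; compounds tested 7-point, 24 h, 37 C, 5% CO2.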
# [5] = qHTS assay for small molecule agonists of the antioxidant response element (ARE) signaling pathway measured by Nrf2-dependant transcriptional activity (AID 720636; active = well fitted curve in the direction sought with a large enough effect in the repeat runs; an effect the other way counts as inactive or inconclusive); conditions: ARE-luc HepG2, Nrf2 luciferase reporter, 16 h; series mostly up to 92.4 µM
# Procedure, shortened: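 ARE-luc HepG2 cells carrying an Nrf2-responsive luciferase reporter were plated in medium with 1% dialyzed FBS, left 6 hr at 37 C to attach, then exposed to compound for 16 hr. Luciferase luminescence was read after ONE-Glo addition.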
# [6] = qHTS assay for small molecule agonists of the antioxidant response element (ARE) signaling pathway measured by Nrf2-dependant transcriptional activity - cell viability counter screen (AID 720653; active = well fitted curve in the direction sought with a large enough effect in the repeat runs; an effect the other way counts as inactive or inconclusive); conditions: ARE-bla HepG2 viability, CellTiter-Glo ATP luminescence, 16 h; stronger effect = lower value
# Procedure, shortened: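 ARE-bla HepG2 cells treated with compounds for 16 h at 37C; this counter screen measures viability as intracellular ATP by CellTiter-Glo luminescence after 30 min at room temperature.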
# Arylsulfatase A (Homo sapiens), sequence (P15289 whole entry, looked up): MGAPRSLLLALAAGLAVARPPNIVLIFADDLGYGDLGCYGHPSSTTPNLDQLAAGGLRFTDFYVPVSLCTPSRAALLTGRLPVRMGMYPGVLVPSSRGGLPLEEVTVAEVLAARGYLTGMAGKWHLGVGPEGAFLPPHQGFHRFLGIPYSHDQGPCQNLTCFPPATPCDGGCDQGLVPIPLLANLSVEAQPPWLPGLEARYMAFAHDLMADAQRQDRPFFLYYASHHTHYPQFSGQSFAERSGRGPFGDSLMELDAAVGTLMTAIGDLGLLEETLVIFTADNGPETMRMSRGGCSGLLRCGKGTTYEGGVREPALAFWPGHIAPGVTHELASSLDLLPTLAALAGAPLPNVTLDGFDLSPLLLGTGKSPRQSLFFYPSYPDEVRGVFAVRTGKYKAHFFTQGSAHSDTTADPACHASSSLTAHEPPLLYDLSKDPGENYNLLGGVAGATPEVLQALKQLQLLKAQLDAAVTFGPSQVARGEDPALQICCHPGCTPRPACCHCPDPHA
Structure (SMILES),Potency [1],outcome [2],Potency [3],Potency [4],outcome [5],max response [6]
C[C@H](NC(=O)/C(C#N)=C/c1ccc(O)c(O)c1)c1ccccc1,inactive,inactive,inactive,–,–,–
Cn1c(=O)c2[nH]c(-c3ccc(S(=O)(=O)O)cc3)nc2n(C)c1=O,inactive,inactive,inactive,inactive,–,–
C/C(=C\c1ccc(C(=O)O)cc1)c1ccc2c(c1)C(C)(C)CCC2(C)C,inactive,inactive,–,inactive,inactive,-1.94%
CCCc1c(OCCCOc2ccc(OCC(=O)O)cc2)ccc(C(C)=O)c1O,inactive,inactive,inactive,inactive,inactive,7.96%
CC(C)(CO)Cc1cc(C(C)(C)C)c(O)c(C(C)(C)C)c1,inactive,inactive,inactive,inactive,–,–
CC(C)NC[C@H](O)COc1ccc(CC(N)=O)cc1,inactive,inactive,inactive,inactive,–,–
CC[C@@H]1Cc2cc(O)ccc2C2=C1c1ccc(O)cc1C[C@H]2CC,inactive,inactive,–,inactive,inactive,-25.6%
COC1(C2=NCCN2)COc2ccccc2O1 (stereo not drawn),inactive,inactive,inactive,inactive,–,–
N#CC(C#N)=C(N)/C(C#N)=C/c1ccc(O)cc1,inactive,inactive,inactive,inactive,–,–
C=CCN1CCc2c(cc(O)c(O)c2Br)[C@@H](c2ccccc2)C1,inactive,inactive,inactive,–,–,–
COC(=O)[C@H](NC(=O)c1cc(-c2ccccc2)nc2ccccc12)c1ccccc1,inactive,inactive,inactive,–,–,–
CCC(=O)N1CCN(C(=O)c2ccccc2)CC1,inactive,inactive,inactive,inactive,–,–
O=C(O)c1cc(=O)cc(C(=O)O)[nH]1,inactive,inactive,inactive,inactive,–,–
NC1C=CC=C(C(=O)O)C1 (stereo not drawn),inactive,inactive,inactive,inactive,–,–
Cc1cc2c(cc1Cl)N(C(=O)Nc1ccnc3ccccc13)CC2,inactive,inactive,inactive,inactive,–,–
NCCCCN,inactive,inactive,inactive,–,–,–
c1ccc(C2CN3CCSC3=N2)cc1 (stereo not drawn),inactive,inactive,inactive,inactive,–,–
O[Si](CCCN1CCCCC1)(c1ccc(F)cc1)C1CCCCC1 (stereo not drawn),inactive,inactive,inactive,inactive,–,–
CNCCNS(=O)(=O)c1cccc2cnccc12,inactive,inactive,inactive,inactive,–,–
O=c1cc(O)cc(/C=C/c2ccc(O)c(O)c2)o1,inactive,inactive,inactive,–,–,–
Cc1cc(Cn2cnc3c2C[C@@H](C(=O)O)N(C(=O)C(c2ccccc2)c2ccccc2)C3)ccc1N,inactive,inactive,inactive,–,–,–
C=CCN1CCc2cc(O)c(O)cc2C(c2ccccc2)C1 (stereo not drawn),inactive,inactive,inactive,–,–,–

Structure (SMILES),Potency [1],outcome [2],Potency [3],Potency [4],outcome [5],max response [6]
CC(O)C(O)[C@H]1CNc2nc(N)[nH]c(=O)c2N1 (stereo partly drawn),inactive,inactive,inactive,inactive,–,–
Nc1ccc(N2C(=O)c3ccccc3C2=O)c(Cl)c1,inactive,inactive,inactive,–,–,–
COc1cc(/C=C(\C#N)C(=O)Nc2nnc(C(F)(F)F)s2)ccc1OCc1ccc(C(F)(F)F)cc1C(F)(F)F,inactive,inactive,inactive,–,–,–
CCCn1c(=O)c(C)cn2nc(N)nc12,inactive,inactive,inactive,inactive,–,–
O=c1[nH]c(=S)[nH]c(-c2ccccc2)c1Cc1c(O)ccc2ccccc12,inactive,inactive,inactive,–,–,–
N#CC(=C(\N)Sc1ccccc1N)/C(C#N)=C(/N)Sc1ccccc1N,inactive,inactive,inactive,–,–,–
COc1cc(/C=C(\C#N)C(=O)c2ccc(O)c(O)c2)cc(I)c1O,21.3 µM (active),inactive,inactive,–,–,–
O=C1C2C=CC=CC2=NC(=S)N1CCN1CCC(=C(c2ccc(F)cc2)c2ccc(F)cc2)CC1 (stereo not drawn),inactive,inactive,inactive,inactive,–,–
CCC1(O)CC2CN(CCc3c([nH]c4ccccc34)[C@@](C(=O)OC)(c3cc4c(cc3OC)N(C)C3[C@]45CCN4CC=C[C@@](CC)([C@@H](OC(C)=O)[C@]3(O)C(=O)OC)[C@H]45)C2)C1 (stereo partly drawn),inactive,inactive,inactive,inactive,–,–
COc1ccc(CCN(C)CCc2ccc(OC)c(OC)c2)cc1OC,inactive,inactive,inactive,inactive,–,–
CCCCOC(=O)NS(=O)(=O)c1sc(CC(C)C)cc1-c1ccc(Cn2c(CC)nc3c(C)cc(C)nc32)cc1,inactive,inactive,inactive,–,–,–
Cc1nc(N=Nc2ccc(C(=O)O)cc2)c(COP(=O)(O)O)c(C=O)c1O,inactive,–,inactive,inactive,–,–
O=C(O)C1CN(CCCP(=O)(O)O)CCN1 (stereo not drawn),inactive,inactive,inactive,–,–,–
O=[N+]([O-])c1cccc2c(Br)[nH]nc12,inactive,–,inactive,inactive,–,–
CCCCCC[C@@H]([C@@H](C)O)n1cnc2c(N)ncnc21,inactive,–,inactive,inactive,–,–
N[C@@H](Cc1ccc(O)c(I)c1)C(=O)O,inactive,–,inactive,inactive,–,–
OC[C@H]1O[C@@H](n2cnc3cncnc32)[C@H](O)[C@@H]1O,inactive,–,inactive,inactive,–,–
CN[C@H](CC(=O)O)C(=O)O,inactive,–,inactive,inactive,–,–
O=c1oc(Cl)c(Cl)c2ccccc12,inactive,–,–,inactive,–,–
Brc1c(Br)c(Br)c2[nH]cnc2c1Br,inactive,inactive,inactive,–,–,–
Oc1cc2c(cc1O)C(c1ccccc1)CNCC2 (stereo not drawn),inactive,–,inactive,inactive,–,–
O=c1ccn([C@@H]2O[C@H](COP(=O)(O)OP(=O)(O)O)[C@@H](O)[C@H]2O)c(=O)[nH]1,inactive,–,inactive,inactive,–,–

Structure (SMILES),Potency [1],outcome [2],Potency [3],Potency [4],outcome [5],max response [6]
CSC(N)=NCCC[C@H](N)C(=O)O,inactive,–,inactive,–,–,–
O=C1NC(=O)c2cc(Nc3ccccc3)c(Nc3ccccc3)cc21,–,inactive,–,–,–,–
CC[C@H](NC(=O)c1c(C)c(-c2ccccc2)nc2ccccc12)c1ccccc1,inactive,–,inactive,–,–,–
Nc1ccc2c3c(cccc13)C(=O)NC2=O,4.26 µM (active),–,inactive,–,–,–
COc1ccc2c(c1)c(CC(=O)O)c(C)n2C(=O)c1ccccc1,inactive,inactive,inactive,–,–,–
O=C(O)C1=CCCNC1,inactive,–,inactive,inactive,–,–
Cc1cccc(C(=O)NCN2CCN(c3ccccc3C#N)CC2)c1,inactive,inactive,inactive,–,–,–
NC(N)=[N+]1CCc2ccccc2C1,–,inactive,–,–,–,–
CCCCC[C@H](CC(=O)NO)C(=O)N[C@H](C(=O)N1CCC[C@H]1CO)C(C)C,inactive,–,inactive,inactive,–,–
NC(=Nc1ccccc1)NC(=O)c1nc(Cl)c(N)nc1N,inactive,inactive,8.2 µM (active),–,–,–
NCCC1CCCC(CCN)N1 (stereo not drawn),inactive,inactive,inactive,–,–,–
CCOC(=O)C12CC1/C(=N/O)c1ccccc1O2 (stereo not drawn),inactive,inactive,inactive,–,–,–
CCN1C(=O)C=CC1=O,inactive,–,inactive,–,–,–
O=C(O)Cc1ccc(O)c(O)c1,inactive,inactive,inactive,–,–,–
CN(C)CCCc1cc(C(=O)Nc2ccc(-c3ccncc3)cc2)ccc1O,inactive,–,inactive,inactive,–,–
O=C(O)/C=C/c1ccc(O)c(O)c1,inactive,–,inactive,inactive,–,–
CC(N)=NCCCC[C@@H](N)C(=O)O,inactive,–,inactive,inactive,–,–
C=C1C[C@@]23CC[C@H]4[C@@](C)(CCC[C@@]4(C)C(=O)O)[C@@H]2CC[C@]1(O)C3,inactive,–,inactive,–,–,–
Nc1ccc(-c2nc3ccc(-c4nc5ccc(N)cc5[nH]4)cc3[nH]2)cc1,6.75 µM (active),–,inactive,inactive,–,–
C=CC1(C)CC(=O)C2(O)C(C)(O1)C(OC(C)=O)C(O)C1C(C)(C)CCC(O)C12C (stereo not drawn),inactive,–,inactive,–,–,–
Cc1cccc(C2CN(C)CCc3c2cc(O)c(O)c3Cl)c1 (stereo not drawn),inactive,–,inactive,–,–,–
Nc1ncnc2c1ncn2C1CCCC1,inactive,–,inactive,inactive,–,–

Structure (SMILES),Potency [1],outcome [2],Potency [3],Potency [4],outcome [5],max response [6]
Cn1c(=O)c2[nH]c(C3CCCC3)nc2n(C)c1=O,inactive,–,inactive,inactive,–,–
N[C@@H](CCCC(=O)O)C(=O)O,inactive,inactive,inactive,–,–,–
C=CC[C@H](N)C(=O)O,inactive,–,inactive,inactive,–,–
Oc1ccc(/C=C/c2ccc(/C=C/c3ccc(O)cc3)c(Br)c2)cc1,–,inactive,–,–,–,–
O=c1cc(-c2ccccc2)[nH]c2nc(Cl)ccc12,–,inactive,–,inactive,–,–
O=C(N[C@@H](Cc1ccccc1)C(=O)CCl)OCc1ccccc1,–,inactive,inactive,inactive,–,–
COc1ccc(-c2ccc(N)[n+](CCCC(=O)O)n2)cc1,–,inactive,–,inactive,–,–
CC(C)[C@H](NC(=O)OCc1ccccc1)C(=O)N[C@H](C=O)Cc1ccccc1 (Cbz-Val-Phe-aldehyde),–,inactive,inactive,inactive,–,–
CC(C)[C@@H]1CC[C@@H](C)C[C@@H]1P(=O)(c1ccccc1)c1ccccc1,–,inactive,inactive,inactive,–,–
COc1cc(N)c(Cl)cc1C(=O)OCCN1CCCCC1,–,inactive,–,inactive,–,–
N#C/C(=C\c1ccc(O)c(O)c1)C(=O)NCCc1ccccc1,–,inactive,–,inactive,–,–
CCN(CC)CCOC(=O)c1cc(Cl)c(N)cc1OC,–,inactive,inactive,inactive,–,–
CCCn1c(=O)c2[nH]c(C3CCCC3)nc2n(CCC)c1=O,–,inactive,inactive,inactive,–,–
O=C(O)Cc1c[nH]c2ccc(O)cc12,–,inactive,inactive,inactive,–,–
Nc1ccc(CCNc2ncnc3c2ncn3C2OC(CO)C(O)C2O)cc1 (stereo not drawn),–,inactive,inactive,inactive,–,–
CC(C)C[C@H](NC(=O)[C@H](O)[C@H](N)Cc1ccccc1)C(=O)O,–,inactive,inactive,inactive,–,–
NCC(O)C1CCCCCCC1 (stereo not drawn),–,inactive,inactive,inactive,–,–
C=CCN1CCc2c(cc(O)c(O)c2Cl)C(c2ccccc2)C1 (stereo not drawn),–,inactive,inactive,inactive,–,–
O=c1onc2n1-c1cc(Br)ccc1OC2,–,inactive,–,inactive,–,–
CC(C)(C)c1ccc(/C=C/C(=O)Nc2ccc3c(c2)OCCO3)cc1,–,inactive,inactive,inactive,–,–
